Screening results as filed in PubChem BioAssay.
In the library only some 6% were active in any assay of this set; here they are far more common.
Tau FP inhib = inhibitors of human tau fibril formation; P10636; K18 P301L tau heparin fibrillization, Alexa594 FP, 6 h; Potency, µM (doses to about 57.7 µM), without a hit: top-dose activity, negative = inhibition, most hits filed as inhibitors; 0.39% of 280,000 active; AID 1468; further: nearly all actives have a fitted effect of over 55% in size
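Steps: dispense K18 P301L tau (15 uM plus 0.24 uM Alexa 594 tracer, final) in pH 7 sodium acetate; add compound; add heparin (20 uM final); incubate 6 hr, 37 C; add ThT (30 uM final); after 1 hr ambient, read FP.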
Sfp inh = Sfp phosphopantetheinyl transferase inhibition. Q9F4F7. Biochemical Sfp PPTase activity, qHTS. Potency, µM, inactives show largest response in the series, negative = inhibition, usual class: inhibitors. 3.5% of 310,000 active. AID 1490;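 further: the enzyme is Sfp with the accession as filed and its product quenches rhodamine fluorescence; 0% = enzyme reaction without inhibitor and -100% = no enzyme wells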
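Buffer: 50 mM Hepes-Na pH 7.6, 10 mM MgCl2, 0.01% Nonidet P-40, 0.01% BSA. Enzyme 15 nM, pre-exposed to compound 15 min; substrates then added and fluorescence change tracked over 30 min.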
Tau fluor cs = counter-screen for tau fibril formation inhibitors | AID 1463 | 0.93% of 280,000 active | Potency, µM (top dose mostly 57.7 µM), for inactives: top-dose activity change, negative = decrease | tau K18 P301L Alexa594 fluorescence, heparin fibrillization; further: nearly all actives have a fitted effect of over 55% in size
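Human tau K18 P301L (15 uM unlabeled, 0.24 uM Alexa 594-labeled) in 100 mM sodium acetate pH 7 with 20 uM heparin, 6 hr at 37 C. ThT 30 uM added, 1 hr ambient; Alexa 594 FP and total fluorescence read at 555/632 nm.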
PLK1 PBD inh = blocks phosphopeptide binding to human PLK1 polo-box domain | P53350 | Plk1 PBD binding of FITC phosphopeptide, fluorescence polarization | Potency, µM, for inactives: max response, negative = inhibition, hits mostly inhibitors | 2.8% of 360,000 active; further: series mostly up to about 57 µM; nearly all actives have a fitted effect of over 65% in size
Target sequence (P53350 whole entry, looked up, the tested form may be a part): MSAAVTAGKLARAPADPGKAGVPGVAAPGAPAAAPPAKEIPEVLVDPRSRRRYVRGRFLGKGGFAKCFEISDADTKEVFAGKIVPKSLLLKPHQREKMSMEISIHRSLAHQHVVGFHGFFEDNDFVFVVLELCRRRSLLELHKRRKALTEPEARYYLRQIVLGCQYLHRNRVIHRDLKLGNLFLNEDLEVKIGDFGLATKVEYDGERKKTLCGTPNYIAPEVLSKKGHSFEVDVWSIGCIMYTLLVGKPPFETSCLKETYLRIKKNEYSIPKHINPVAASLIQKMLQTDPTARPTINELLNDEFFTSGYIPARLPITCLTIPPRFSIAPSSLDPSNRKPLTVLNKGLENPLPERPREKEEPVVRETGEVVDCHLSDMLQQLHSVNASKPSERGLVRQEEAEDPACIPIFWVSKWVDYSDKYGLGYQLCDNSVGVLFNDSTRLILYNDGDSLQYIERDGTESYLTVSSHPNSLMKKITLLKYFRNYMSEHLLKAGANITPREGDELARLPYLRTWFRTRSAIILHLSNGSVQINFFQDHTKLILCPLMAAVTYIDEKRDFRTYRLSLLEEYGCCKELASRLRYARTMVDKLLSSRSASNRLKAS
Tau ThT inhib = inhibitors of human tau fibril formation, thioflavin T binding. 2.1% of 270,000 active. recombinant tau K18 P301L (four-repeat tau fragment), heparin-induced fibrillization, ThT fluorescence. Potency, µM (highest dose often 57.4 µM), for the others: top-dose activity, negative = inhibition, most hits filed as inhibitors; further: nearly all actives have a fitted effect of over 55% in size
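Aggregation was driven by heparin (20 uM final) acting on recombinant tau […] bearing P301L in 100 mM sodium acetate pH 7; fibrils were detected with Thioflavin T.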
VDR inhibitor = vitamin D3 receptor (human) inhibition; VDR-SRC2-3 peptide fluorescence polarization, 2 h; Potency, µM, for inactives: max response, negative = inhibition, hits mostly inhibitors; 0.93% of 400,000 active; P11473
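The screen uses fluorescence polarization to detect compounds that interfere with recruitment of the SRC2-3 coactivator peptide to VDR; plates are read after 2 h at room temperature.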
* marks the source's active call; other numbers are inactive results; ? = inconclusive; · = not tested or not shown; ! = a repeat was not active; [ ] = dose if it differs, or a comment. The call rests on the fitted dose curve; in most records, active means well fitted curve in the direction sought with a large enough effect; inconclusive means small, poorly fitted or top-dose-only effect, or another doubt; inactive means no such curve, though single readings can be large; an effect the other way counts as inactive or inconclusive. Unless noted, on the % scale 0 is the no-effect control and ±100 the full control effect; potency means the concentration at half of the fitted maximal effect.

SMILES	Tau FP inhib	Sfp inh	Tau fluor cs	PLK1 PBD inh	Tau ThT inhib	VDR inhibitor
COc1ccc(C2C(C(=O)Nc3ccccc3)=C(C)Nc3c(C(=O)Nc4ccccc4)cnn32)cc1 (stereo not drawn)	-12%	·	?	·	-11%	0%
N#Cc1c(-c2ccccc2)nc(SCC(=O)N2c3ccccc3Sc3ccccc32)[nH]c1=O	?	6%	-21%	19µM*	?	-11%
CN1CCN(C(=O)c2ccc3c(c2)N(Cc2ccccc2)CCS3)CC1	·	-5%	·	-7%	·	-8%
COc1ccc(S(=O)(=O)N(C)CC(=O)NC2CCCCC2)cc1Cl	-6%	7%	-8%	1%	-7%	7%
CC(O)[C@H]1CN=C(N)N1CC1CCCCC1 (stereo partly drawn)	·	·	·	27µM*	·	?
O=C(N/N=C/c1ccc(N2CCOCC2)o1)c1cccc(F)c1	-9%	8.9µM*	-9%	-16%	?	40µM*
O=C(/C(=C/O)N=Nc1ccccc1)c1ccco1	6%	-3%	-13%	-5%	20µM*	10%
CCOC(=O)[C@]12CCC=C1N(Cc1ccccc1)C(=O)[C@H](CC(=O)NCC13CC4CC(CC(C4)C1)C3)C2	·	·	·	-8%	·	·
N[C@H](C(=O)O)c1ccc(O)c(C(=O)O)c1	0%	20µM*	-3%	·	0%	11%
O=C1C=C(c2ccccc2)C(c2ccccc2)C1 (stereo not drawn)	·	·	·	1%	·	11%
CC(C)CCC[C@@H](C)[C@H]1CC[C@H]2[C@@H]3CC=C4C[C@@H](O)CC[C@]4(C)[C@H]3CC[C@]12C	4%	13%	-16%	·	-11%	3%
COc1ccc(NC(=O)c2nnn(Cc3cccc(F)c3)c2N)c(OC)c1	4%	-5%	-20%	-8%	-4%	-10%
CCc1nc2ccc(C(=O)NCCc3ccc(OC)cc3OC)cc2nc1CC	5%	·	12%	·	?	-8%
Cc1cccc(CC(=O)N2CC(=O)Nc3ccc(Br)cc3C2c2ccc(F)cc2)c1 (stereo not drawn)	-11%	·	-25%	·	-16%	-3%
O=C1CCCC2=C1C(c1ccncc1)n1c(nc3ccccc31)N2 (stereo not drawn)	0%	23%	-2%	27µM*	-2%	?
CCNC(=O)C1=C(O)c2sccc2N(C)S1(=O)=O	2%	-2%	12%	-9%	-1%	13%
Cn1c(/C=N/Nc2nc3ccccc3[nH]2)nc2ccccc21	0%	-8%	?	-9%	4µM*	8%
CSc1ncc(Cl)c(C(=O)N(Cc2ccc(C(C)C)cc2)C2CCS(=O)(=O)C2)n1 (stereo not drawn)	0%	·	-15%	·	-14%	3%
COC(=O)c1ccccc1S(=O)(=O)C(C)(C)C	-7%	3%	-5%	24µM*	-4%	?
O=C(COc1ccccc1[N+](=O)[O-])N(Cc1cccc(Br)c1)C1CCS(=O)(=O)C1 (stereo not drawn)	·	5%	·	-17%	·	-2%
O=C(CSc1nnc(SCc2cccc3ccccc23)s1)Nc1ccc(C(=O)O)cc1	5%	19%	7%	24µM*	4%	-19%
Cc1ccc(NC(=O)CNC(=O)N2CC(=O)Nc3ccccc32)cc1F	·	17%	·	7.5µM*	·	?
CCOc1ccc(CC(=O)Nc2nnc3n2CCS3)cc1	4%	·	3%	·	6%	-2%
CS(=O)(=O)N1CCN(Cc2ccc(C(F)(F)F)cc2)CC1	4%	56µM*	-10%	-4%	-3%	-3%
O=C(NC(=S)Nc1ccc(N2CCOCC2)cc1)c1cncc(Br)c1	2%	56µM*	-12%	-8%	?	-17%
SMILES	Tau FP inhib	Sfp inh	Tau fluor cs	PLK1 PBD inh	Tau ThT inhib	VDR inhibitor
COc1ccc(-n2c(=S)[nH]c3cc(C(=O)O)ccc3c2=O)cc1	-4%	-37%	-3%	-4%	-4%	-5%
O=C(NCc1ccccc1OC(F)(F)F)C1CCC(=O)N(Cc2ccccn2)C1 (stereo not drawn)	·	23%	·	12µM*	·	?
COc1ccc(CN2CCN(Cc3ccc(C)cc3)CC2)c(OC)c1	·	-19%	·	4%	·	-8%
N#CN1C2CCC1CC(O)(c1ccccc1)C2 (stereo not drawn)	·	·	·	1%	·	·
Cc1cc(C)nc(SCNC(=O)c2ccc(Cl)cc2)n1	6%	56µM*	-6%	-9%	-18%	-2%
CN(CC(=O)Nc1ccc(Cl)cc1)C(=O)CCC1CCCC1	·	8%	·	-5%	·	15%
COC(=O)[C@@]1(Cc2ccc(OC)cc2)[C@H]2c3cc(C(=O)N4CCCC4)n(CCN4CNCC4=O)c3C[C@H]2CN1C(=O)c1ccccc1	1%	9%	5%	·	-7%	·
CCC1=NN2C(=N)/C(=C\c3ccc(OCCOc4ccccc4OC)cc3)C(=O)N=C2S1	·	-6%	·	?	·	8%
COc1ccc2[nH]c(C)c(CCN3C(=O)C4CC=CCC4C3=O)c2c1 (stereo not drawn)	9%	0%	-8%	21µM*	-14%	?
Cc1ccc([N+](=O)[O-])cc1S(=O)(=O)Nc1ccc(O)c(Sc2ncn[nH]2)c1	·	45µM*	·	?	·	-12%
O=C1CC(c2ccc3c(c2)OCO3)c2cc(O)ccc2O1 (stereo not drawn)	1%[81.3 µM]	89µM*	-17%[81.3 µM]	·	?	?
CNC(=S)NCCc1cc2c(OC)ccc(OC)c2[nH]c1=O	0%	-7%	1%	19µM*	1%	?
O=C(CSc1nc(O)cc(=O)[nH]1)C1CC1	-4%	71µM*	2%	-1%	9%	-4%
CCOC(=O)C1CCCN(c2c(NCCc3cccc(C)c3)c(=O)c2=O)C1 (stereo not drawn)	4%	25%	-1%	2%	-5%	-3%
CN1CCc2cccc3c2[C@H]1Cc1ccc(O)c(O)c1-3	20µM*!	40µM*	22µM*[quencher]	38µM*!	18µM*	35µM*!
Cc1cn(CC(=O)NCC(c2ccccc2)c2ccccc2)c(=O)[nH]c1=O	·	·	·	?	·	-29%
O=C(Cc1c(F)cccc1Cl)NNC(=O)c1ccccc1Cl	·	·	·	-6%	·	-5%
OCc1ccccc1O	0%	10%	-5%	·	0%	0%
Cc1ccc([N+](=O)[O-])cc1S(=O)(=O)n1ccnc1C	4%	9%	-10%	4.2µM*	-3%	?
COc1ccc2c(CNCc3cccs3)c(C(=O)O)n(Cc3ccccc3C)c2c1	-5%	·	-15%	·	2%	-5%
CC(=O)N1CCN(C(=O)c2ccco2)CC1	·	1%	·	-13%	·	8%
COC(=O)Cn1c(=O)oc2ccc(C)cc21	5%	8%	-4%	27µM*	-5%	-11%
O=C(Nc1ccccc1C(=O)O)c1cncc(Br)c1	2%	-11%	-3%	-4%	-5%	8%
O=C(CN1C(=O)CSc2ccccc21)Nc1ccc2c(c1)OCCO2	-1%	-7%	-20%	27µM*	-18%	-10%
